Data from PubChem BioAssay AID1159580 (chemical genetic matrix, 2015).
Out of some 5,500 compounds screened, about 2,000 (36%) were called active. Inconclusive results (about 18%) are left out. Rule as the data show it: active = normalized growth mostly below about 0.91 (no sharp cut-off); inconclusive = no clear call, values can overlap the other calls; inactive = mostly above about 0.92. The list shows a part of the results. Where a SMILES comes first, the peptide text is derived from it. [ ]: non-standard residue; d: D form. Orn = NCCC[CH](N)C(=O)O

Assay: chemical genetic growth profiling, strain panel (AID 1159580);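 also: tested at 20 µM; growth read once vehicle control cultures reached saturation at 30 °C; 1 = growth at the plate median or of vehicle wells; lower values mean less growth of the strain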
Conditions: growth OD

Measured: normalized growth

CC(C)CC1NC(=O)C(CCCN)NC(=O)C(C(C)C)NC(=O)C2CCCN2C(=O)C(Cc2ccccc2)NC(=O)C(CC(C)C)NC(=O)C(CCCN)NC(=O)C(C(C)C)NC(=O)C2CCCN2C(=O)C(Cc2ccccc2)NC1=O (stereo unspecified) (cyclo(FPV[Orn]LFPV[Orn]L); configuration not given here)
inactive: S. cerevisiae deletion strains, locus YKL160W, strain elf1, active compounds read low 1.02 | S. cerevisiae deletion strains, locus YKL190W, strain CNB1, active compounds read low 1.02 | S. cerevisiae deletion strains, locus YKR026C, strain gcn3, active compounds read low 1.04 | S. cerevisiae deletion strains, locus YKR091W, strain srl3, active compounds read low 1.02 | S. cerevisiae deletion strains, locus YLL001W, strain dnm1, active compounds read low 1.03 | S. cerevisiae deletion strains, locus YLL026W, active compounds read low 1.02 | S. cerevisiae deletion strains, locus YLL041C, strain sdh2, active compounds read low 1.02 | S. cerevisiae deletion strains, locus YLR027C, strain aat2, active compounds read low 1.01 | S. cerevisiae deletion strains, locus YLR058C, strain SHM2, active compounds read low 1 | S. cerevisiae deletion strains, locus YLR102C, strain apc9, active compounds read low 1.01 | S. cerevisiae deletion strains, locus YLR113W, strain HOG1, active compounds read low 0.971 | S. cerevisiae deletion strains, locus YLR221C, strain rsa3, active compounds read low 1.04 | S. cerevisiae deletion strains, locus YLR258W, strain gsy2, active compounds read low 1.04 | S. cerevisiae deletion strains, locus YLR268W, strain sec22, active compounds read low 0.989 | S. cerevisiae deletion strains, locus YLR320W, strain mms22, active compounds read low 1.02 | S. cerevisiae deletion strains, locus YLR330W, strain CHS5, active compounds read low 1.01 | S. cerevisiae deletion strains, locus YLR342W, strain FKS1 (second series), active compounds read low 0.857 | S. cerevisiae deletion strains, locus YLR342W, strain FKS1, active compounds read low 1.02 | S. cerevisiae deletion strains, locus YLR357W, strain rsc2, active compounds read low 0.968 | S. cerevisiae deletion strains, locus YLR370C, strain arc18, active compounds read low 0.927 | S. cerevisiae deletion strains, locus YLR371W, strain rom2, active compounds read low 1.01 | S. cerevisiae deletion strains, locus YLR384C, strain iki3, active compounds read low 1.03 | S. cerevisiae deletion strains, locus YLR418C, strain cdc73, active compounds read low 0.932 | S. cerevisiae deletion strains, locus YML016C, strain PPZ1, active compounds read low 1.01 | S. cerevisiae deletion strains, locus YML032C, strain rad52, active compounds read low 0.989 | S. cerevisiae deletion strains, locus YML120C, strain ndi1, active compounds read low 1.02 | S. cerevisiae deletion strains, locus YML124C, strain tub3, active compounds read low 1 | S. cerevisiae deletion strains, locus YMR058W, strain fet3, active compounds read low 1.03 | S. cerevisiae deletion strains, locus YMR078C, strain ctf18, active compounds read low 1.01 | S. cerevisiae deletion strains, locus YMR125W, strain sto1, active compounds read low 0.999 | S. cerevisiae deletion strains, locus YMR129W, active compounds read low 1.02 | S. cerevisiae deletion strains, locus YMR205C, strain PFK2, active compounds read low 1.02 | S. cerevisiae deletion strains, locus YMR223W, strain ubp8, active compounds read low 0.978 | S. cerevisiae deletion strains, locus YMR263W, strain SAP30, active compounds read low 1 | S. cerevisiae deletion strains, locus YMR307W, strain GAS1, active compounds read low 0.833 | S. cerevisiae deletion strains, locus YNL067W, strain RPL9B, active compounds read low 0.994 | S. cerevisiae deletion strains, locus YNL071W, strain lat1, active compounds read low 1.03 | S. cerevisiae deletion strains, locus YNL128W, strain TEP1, active compounds read low 1.03 | S. cerevisiae deletion strains, locus YNL153C, strain GIM3, active compounds read low 1 | S. cerevisiae deletion strains, locus YNL183C, strain NPR1, active compounds read low 0.948 | S. cerevisiae deletion strains, locus YNL209W, strain ssb2, active compounds read low 1.01 | S. cerevisiae deletion strains, locus YNL233W, strain BNI4, active compounds read low 0.982 | S. cerevisiae deletion strains, locus YNL248C, strain rpa49, active compounds read low 1.03 | S. cerevisiae deletion strains, locus YNL250W, strain rad50, active compounds read low 0.998 | S. cerevisiae deletion strains, locus YNL271C, strain bni1, active compounds read low 0.995 | S. cerevisiae deletion strains, locus YNL298W, strain CLA4, active compounds read low 0.967 | S. cerevisiae deletion strains, locus YNL307C, strain MCK1, active compounds read low 0.991 | S. cerevisiae deletion strains, locus YNL322C, strain KRE1 (second series), active compounds read low 1.06 | S. cerevisiae deletion strains, locus YNL322C, strain KRE1, active compounds read low 1.01 | S. cerevisiae deletion strains, locus YNR049C, strain mso1, active compounds read low 1.04 | S. cerevisiae deletion strains, locus YNR052C, strain pop2, active compounds read low 0.984 | S. cerevisiae deletion strains, locus YOL012C, strain htz1 0.807 | S. cerevisiae deletion strains, locus YOL147C, strain pex11, active compounds read low 1.01 | S. cerevisiae deletion strains, locus YOR001W, strain rrp6, active compounds read low 1 | S. cerevisiae deletion strains, locus YOR061W, strain CKA2, active compounds read low 1 | S. cerevisiae deletion strains, locus YOR069W, strain VPS5, active compounds read low 1 | S. cerevisiae deletion strains, locus YOR070C, strain gyp1, active compounds read low 1.03 | S. cerevisiae deletion strains, locus YOR080W, strain dia2, active compounds read low 1.05 | S. cerevisiae deletion strains, locus YOR083W, strain WHI5, active compounds read low 1.01 | S. cerevisiae deletion strains, locus YOR106W, strain vam3, active compounds read low 1.01 | S. cerevisiae deletion strains, locus YOR136W, strain idh2, active compounds read low 1 | S. cerevisiae deletion strains, locus YOR144C, strain elg1, active compounds read low 1 | S. cerevisiae deletion strains, locus YOR184W, strain ser1, active compounds read low 0.987 | S. cerevisiae deletion strains, locus YOR231W, strain MKK1, active compounds read low 0.983 | S. cerevisiae deletion strains, locus YOR265W, strain rbl2, active compounds read low 1.03 | S. cerevisiae deletion strains, locus YOR290C, strain snf2, active compounds read low 0.973 | S. cerevisiae deletion strains, locus YOR316C, strain cot1, active compounds read low 1.01 | S. cerevisiae deletion strains, locus YPL055C, strain LGE1, active compounds read low 0.985 | S. cerevisiae deletion strains, locus YPL078C, strain atp4, active compounds read low 1.02 | S. cerevisiae deletion strains, locus YPL106C, strain sse1, active compounds read low 0.995 | S. cerevisiae deletion strains, locus YPL240C, strain hsp82, active compounds read low 1.03 | S. cerevisiae deletion strains, locus YPL241C, strain CIN2, active compounds read low 1.01 | S. cerevisiae deletion strains, locus YPL256C, strain CLN2, active compounds read low 0.97 | S. cerevisiae deletion strains, locus YPR119W, strain clb2, active compounds read low 1 | S. cerevisiae deletion strains, locus YPR141C, strain kar3, active compounds read low 0.997 | S. cerevisiae deletion strains, locus YPR163C, strain tif3, active compounds read low 0.953 | S. cerevisiae deletion strains, locus YPR167C, strain met16, active compounds read low 1.01 | S. cerevisiae deletion strains, strain wtn01, active compounds read low 0.988 | S. cerevisiae strains, strain wild type, active compounds read low 1.04
active: S. cerevisiae deletion strains, locus YKL009W, strain mrt4, active compounds read low 1.4 [resistant] | S. cerevisiae deletion strains, locus YKL068W, active compounds read low 1.25 [resistant] | S. cerevisiae deletion strains, locus YKL085W, strain MDH1 (second series), active compounds read low 1.11 [resistant] | S. cerevisiae deletion strains, locus YKL085W, strain MDH1, active compounds read low 1.11 [resistant] | S. cerevisiae deletion strains, locus YKR001C, strain vps1, active compounds read low 0.236 | S. cerevisiae deletion strains, locus YLR039C, strain RIC1, active compounds read low 0.328 | S. cerevisiae deletion strains, locus YLR262C, strain YPT6 (second series), active compounds read low 0.293 | S. cerevisiae deletion strains, locus YLR262C, strain YPT6, active compounds read low 0.285 | S. cerevisiae deletion strains, locus YMR231W, strain pep5, active compounds read low 0.324 | S. cerevisiae deletion strains, locus YOL006C, strain TOP1, active compounds read low 0.122 | S. cerevisiae deletion strains, locus YOR270C, strain vph1, active compounds read low 0.468 | S. cerevisiae deletion strains, locus YPL051W, strain arl3, active compounds read low 0.7
